From PubChem
This excerpt belongs to a sample that is enriched for hits.
Pf Dd2 inh = blocks in vitro growth of P. falciparum Dd2; actives 4.3% (n = 120,000); P. falciparum Dd2 growth, SYBR Green, 72 h; Potency, µM (top dose mostly 28.9 µM), inactives show at the top dose activity, negative = inhibition, hits mostly inhibitors; active = well fitted inhibition curve with a large enough effect;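 also: plate controls were DMSO vehicle for no effect and reference drug for full effect; nearly all actives have a fitted effect of over 65% in size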
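Readout: SYBR Green fluorescence, 485 nm excitation, 535 nm emission, after ~16 h lysis at 37C. Before that, Dd2-infected red cells (2.5% hematocrit) grew 72 h with compound, 29 uM top final concentration.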
Starred values were filed as active, the others as inactive; i = inactive; [ ] = dose if it differs, or a comment. Potency is read from the fitted curve at half-maximal effect.

SMILES	Pf Dd2 inh
Cc1c(C(=O)N2CCCCCC2)c(S(=O)(=O)N(Cc2ccccc2)C(C)(C)C)c(C)n1C	13µM*
O=C(N[C@@H](Cn1cc(Br)c(=O)[nH]c1=O)C(=O)O)C1CCC1	16%[44.1 µM]
CN(Cc1nccn1Cc1ccccc1)C(=O)CCc1ccc2c(c1)OCO2	-10%
C=CCN(C)C[C@H]1CN2CC[C@H]1C[C@@H]2CNS(=O)(=O)c1ccc(C)cc1	11µM*
COCC(=O)N1CCc2n[nH]c(=O)n2CC1	46%
COc1ccc(N2CCN(CC(O)COc3c(OC)cccc3OC)CC2)cc1 (configuration not stated)	12%
O=C1CCN(S(=O)(=O)c2ccccc2)CCCN(C(=O)c2ccc3ccccc3n2)CCN1	11µM*
Cc1cc(C(=O)N[C@@H]2CCC[C@@H](C(=O)N3CCN(C)CC3)CC(=O)N(C)C2)no1	8%[44.1 µM]
CCn1cnnc1CC1CCN(S(=O)(=O)c2ccccc2C)CC1	-19%
O=C(c1cc(COc2c(F)cccc2F)on1)N1CCCCC1CCc1ccccc1 (configuration not stated)	-17%
CN(Cc1ccccc1)Cc1cn(C[C@H]2CC3CCN2C[C@@H]3C(=O)NCc2ccc(F)cc2)nn1 (some centres not stated)	10µM*
CCc1cccc(NC(=O)c2oc3ccc4c(c3c2C)C(=O)CC(C)(C)O4)c1	10µM*
COc1ccccc1-c1nc2cc(NC(=O)c3ccccc3Cl)ccc2o1	1%
Cc1ccc(C2=NC3(CCN(C(=O)c4cnccn4)CC3)ON2)cc1	8%
O=C1NCc2ccccc2CC12CCN(Cc1ccc(Oc3ccccc3)cc1)C2 (configuration not stated)	11µM*
O=C1CC2(CCN(CC3CC3)CC2)Oc2ccccc2N1c1ccccc1	i
COc1ccc2nc(C[C@@H]3C[C@@H](C(C)C)[C@H](CNCc4ccc(NC(C)=O)cc4)C=C3C)[nH]c2c1	i
NC(=O)CO[C@@H]1CO[C@H]2[C@@H]1OC[C@@H]2NS(=O)(=O)c1cccs1	-14%[44.1 µM]
CCOCc1nc(C2CCCN(C(=O)c3ccnn3CC)C2)no1 (configuration not stated)	9%
Fc1ccc(-c2cc(CC3(NCc4ccco4)COC3)no2)cc1	13%[44.1 µM]
COCc1cc(C)nc2sc(C(=O)Nc3ccc(OC(F)(F)F)cc3)c(N)c12	4µM*
CC(C)CCN1CCCC2(C1)C(=NC1CCCC1)NC(=O)N2c1cccnc1 (configuration not stated)	-14%
Cc1nnsc1C(=O)N[C@H]1CCN(C(=O)c2ccco2)[C@H](C(=O)N[C@H](Cc2ccccc2)C(N)=O)C1	-4%
COc1ccc([C@H]2C[C@@H](O)[C@@H](O)[C@@H]2NCc2cccc(C(F)(F)F)c2)cc1	8.9µM*
Cc1cccc(-c2nc(CN3C(=O)CN=C(c4ccccc4)c4ccccc43)c(C)o2)c1	-22%
SMILES	Pf Dd2 inh
Cc1ccc(-n2ncc(C(=O)N3CCN(c4ncccn4)CC3)c2C2CCN(C(=O)OC(C)(C)C)CC2)cc1	41%
COc1ccc(C(=O)N[C@H]2C[C@@H](Cc3cc(CN(C)C)on3)C2(C)C)cc1	-17%[44.1 µM]
NC(=O)C1(C(=O)N2CCC3(CC2)CC(=O)N(C/C=C/c2ccccc2)C3)CC1	-9%
CS(=O)(=O)N1CCOc2ccc(CCC(=O)NCCc3cccnc3)cc2C1	-3%
CC(C)NC(=O)N[C@H]1CCN(C(=O)c2cnccn2)[C@@H]1C(=O)N[C@@H](Cc1cccs1)C(N)=O	4%
CN(Cc1ccccc1)C(=O)CSc1c2c(nc3ccc(Cl)cc13)CCCC2	-19%
O=C1NC(=NC2CCCCC2)C2(CCCN(Cc3cccnc3)C2)N1c1cccnc1 (configuration not stated)	5%
O=C(NCCC1CCN(C(=O)Nc2ccccc2F)CC1)C1CC1	-9%
COCCn1c(=O)[nH]c2cc(C(=O)N3CCN(c4ccccc4)CC3)ccc2c1=O	-5%
COc1cc2c(cc1Oc1ccccc1)NC(=O)C21CCN(c2ncccn2)CC1	-6%[44.1 µM]
CCn1cc(CN2CCC(Oc3ccc4ccccc4c3)(C(=O)O)CC2)c(C)n1	-15%
N#Cc1ccc(CN2CCC3(CC(c4cccc(C(F)(F)F)c4)=NO3)C2)cc1 (configuration not stated)	-18%
COc1ccccc1S(=O)(=O)Nc1c(C)nn(CC(=O)O)c1C	-4%
COC(=O)c1cccc(NC(=S)N[C@@H]2C=C[C@@H](c3c(C)nn(-c4ccccc4[N+](=O)[O-])c3C)C2)c1	-8%
CCOc1ccc(NC(=O)C2CCN(S(=O)(=O)c3c(C)noc3/C=C/c3c(C)cc(C)cc3C)CC2)cc1	63%
COc1ccc(-c2cc3ccc(O)c(CN4CCOCC4)c3oc2=O)cc1OC	10µM*
CC(C)CN(CC1CN(C(=O)c2ccc(Cl)c(Cl)c2)CCO1)C(=O)c1cccc(F)c1 (configuration not stated)	-7%
Cn1ccnc1CN1CCN(C(=O)C2(Cn3ccnc3)CC2)CC1	i
O=C(CCc1c[nH]c2ccccc12)N1CCC(c2nccn2CC2CC2)CC1	-8%
CC1(C(=O)N2C[C@@H](Oc3cccnc3)C[C@H]2C(=O)NC2CC2)CCCCC1	-1%
CC(=O)N1CCC(C2CCN(S(=O)(=O)c3cccc(Cl)c3)C2)CC1 (configuration not stated)	-18%
NC(=O)c1cccc(CN2CCC3(CC2)CC(c2cccnc2)=NO3)c1	5%
Cn1nc2n(c1=O)CCN(C(=O)Cc1ccsc1)CC2	-19%
Cc1nc(-c2ccccc2)cc([C@H]2CN3CC[C@H]2C[C@@H]3CN(Cc2ccco2)Cc2ccco2)n1	1.1µM*
NCCc1cccc(CN2CCCC(COc3ccccc3F)C2)c1 (configuration not stated)	2µM*
SMILES	Pf Dd2 inh
COc1ccccc1CN1C[C@H]2[C@H](C1)[S+](=O)([O-])C(C)(C)C(=O)N2Cc1ccccc1	i
Cc1cn2nnc(C(=O)NCC3CC3)c2c(=O)[nH]1	42%
Cc1ccc(C(=O)N2CCC(Cc3nncn3C)CC2)cc1N1CCNC1=O	-8%
CN1CCN(C(=O)c2cnn(-c3cccc(F)c3)c2C2CCN(C(=O)OC(C)(C)C)CC2)CC1	22%
COc1ccc(CNC(=O)[C@@H]2CCC[C@@H](NCC3CC3)CN(C)C(=O)C2)cc1	-22%[44.1 µM]
Clc1ccccc1C1(c2ccnc(CC3CC3)n2)CCNCC1	5µM*
O=C1Nc2ccccc2CN(Cc2ccc(C(F)(F)F)cc2)C12CCNCC2	6.3µM*
Cc1ccc(C(=O)N2CCc3sc(C(=O)NCc4cc(F)cc(F)c4)cc3C2)cc1	8.9µM*
COC1C(=O)N(CC2CC2)C12CCN(S(=O)(=O)c1ccc3c(c1)OCCO3)CC2 (configuration not stated)	-28%
CN1C(=O)Cc2cc(C(=O)NCc3cccnc3)ccc21	i
COc1ccc(C(=O)N2CC[C@@H]3NC(=O)[C@H]4C[C@H](NC(=O)C5CCCCC5)CN4C(=O)[C@H]32)cc1	13%
CNC(=O)[C@@H]1C[C@H](Oc2ccccc2)CN1C(=O)CCc1ccccc1	-20%
CC(C(=O)NCCc1nc2ccccc2n1C)C1CCOCC1 (configuration not stated)	i
CCOC(=O)c1[nH]c2c(c1Cc1ccccc1)C(=O)CC(c1ccc(OC)cc1)C2 (configuration not stated)	11µM*
CC(C)CCN1CCCC2(C1)C(=NC1CCCCC1)NC(=O)N2c1cc(F)cc(F)c1 (configuration not stated)	4µM*
O=C(CCC1N=C2c3ccccc3N=C(SCc3cccc(Cl)c3)N2C1=O)NCCc1ccccc1 (configuration not stated)	38%
Cn1cnc(C(=O)N2CCC(N(Cc3ccccc3)C3CCOCC3)CC2)c1	-7%
C[C@]1(O)CCN(C(=O)Cc2ccc3c(c2)OCO3)C[C@@H]1O	-8%
CN1CCN(c2nc3c(c(=O)[nH]2)CCN(Cc2cn(C)c4ccccc24)CC3)CC1	7%[5.79 µM]
O=C(c1ccccc1F)N1CCC2(C1)C(=NC1CCCCC1)NC(=O)N2c1cc(F)cc(F)c1 (configuration not stated)	-4%
O=C(NCCc1ccccn1)c1ccnc(-c2nnc3ccc(Nc4ccccc4)nn23)c1	i
COC(=O)c1cc(CN2CCCC3(CCNC3)C2)ccc1O (configuration not stated)	-17%
